activation, outcome and potentiation data for 15 compounds are collected here from PubChem BioAssay.

For part of these data: Measured potencies and affinities stand elsewhere. Active and inactive are the calls of the source.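 The calls were made as follows, unless noted: active = compound raising the membrane signal above positive-control mean plus 3 SD in both repeats, and a primary screen hit; inactive = the rest.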

Assay [1] deals with TRPC4 beta (transient receptor potential cation channel C4), mouse. The experiment in a line: TRPC4 cation channel opening, retest – cell-based, Fluo4 calcium, HEK293 TRPC4beta/mu-opioid, duplicates, 10 µM, confirmation (AID 2426;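 active = fluorescence ratio normalized to control raised more than 50% in primary screen plus both repeat runs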;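 as to activation: percent rise of integrated ratio over buffer wells lacking compound which define 0%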). The following applies: Fluo4 calcium fluorescence, at 10 µM; active compounds read high.
The test system of assay [2] is transient receptor potential cation channel C4 beta (TRPC4), mouse. Put plainly: TRPC4 cation channel opening, second retest – cell-based, second round, Fluo4, HEK293 TRPC4beta/mu-opioid, 1 µM, confirmation (AID 2461;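 active = primary screen active and over 50% activation in each of two duplicate runs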;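 as to activation: 0% = wells without test compound as baseline of integrated fluorescence ratio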). The following applies: Fluo4 calcium fluorescence, at 1 µM; active compounds read high.
Assay [3] relates to TRPC4 (transient receptor potential cation channel C4 beta), mouse. The experiment in a line: potentiation of DAMGO EC20 TRPC4 response – cell-based, second round, Fluo-4, HEK293 TRPC4beta/mu-opioid, 1 µM, confirmation (AID 2554;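 active = primary screen hit whose fluorescence ratio, in both repeats, exceeds the weak agonist control mean by 3 SD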). The following applies: DAMGO EC20, Fluo-4 calcium flux, at 1 µM; active compounds read high. For orientation: Calcium assays in cells follow changes in intracellular calcium, usually with a dye or a luminescent sensor.

Assay [4] relates to TRPC4 beta (transient receptor potential cation channel C4), mouse. The experiment in a line: potentiation of DAMGO EC20 TRPC4 response – cell-based, Fluo-4, HEK293 TRPC4beta/mu-opioid, confirmation (AID 2555;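 active = primary screen hit whose calcium fluorescence ratio, in both repeats, exceeds the weak agonist control mean by 3 SD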). The following applies: DAMGO EC20, Fluo-4 calcium flux, at 10 µM; active compounds read high.
The target of assay [5] is Short transient receptor potential channel 4 (Mus musculus) (UniProt Q9QUQ5). The experiment in a line: blockers of DAMGO-evoked TRPC4 calcium flux – cell-based, Fluo4, HEK293 TRPC4beta/mu-opioid, confirmation (AID 2636;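 active = calcium signal cut by more than 3 SD below the full-agonist control yet still positive, in both repeats and the earlier primary screen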). The following applies: at 10 µM; active compounds read high.
Chain of Short transient receptor potential channel 4 (Mus musculus) (Q9QUQ5 whole entry, looked up): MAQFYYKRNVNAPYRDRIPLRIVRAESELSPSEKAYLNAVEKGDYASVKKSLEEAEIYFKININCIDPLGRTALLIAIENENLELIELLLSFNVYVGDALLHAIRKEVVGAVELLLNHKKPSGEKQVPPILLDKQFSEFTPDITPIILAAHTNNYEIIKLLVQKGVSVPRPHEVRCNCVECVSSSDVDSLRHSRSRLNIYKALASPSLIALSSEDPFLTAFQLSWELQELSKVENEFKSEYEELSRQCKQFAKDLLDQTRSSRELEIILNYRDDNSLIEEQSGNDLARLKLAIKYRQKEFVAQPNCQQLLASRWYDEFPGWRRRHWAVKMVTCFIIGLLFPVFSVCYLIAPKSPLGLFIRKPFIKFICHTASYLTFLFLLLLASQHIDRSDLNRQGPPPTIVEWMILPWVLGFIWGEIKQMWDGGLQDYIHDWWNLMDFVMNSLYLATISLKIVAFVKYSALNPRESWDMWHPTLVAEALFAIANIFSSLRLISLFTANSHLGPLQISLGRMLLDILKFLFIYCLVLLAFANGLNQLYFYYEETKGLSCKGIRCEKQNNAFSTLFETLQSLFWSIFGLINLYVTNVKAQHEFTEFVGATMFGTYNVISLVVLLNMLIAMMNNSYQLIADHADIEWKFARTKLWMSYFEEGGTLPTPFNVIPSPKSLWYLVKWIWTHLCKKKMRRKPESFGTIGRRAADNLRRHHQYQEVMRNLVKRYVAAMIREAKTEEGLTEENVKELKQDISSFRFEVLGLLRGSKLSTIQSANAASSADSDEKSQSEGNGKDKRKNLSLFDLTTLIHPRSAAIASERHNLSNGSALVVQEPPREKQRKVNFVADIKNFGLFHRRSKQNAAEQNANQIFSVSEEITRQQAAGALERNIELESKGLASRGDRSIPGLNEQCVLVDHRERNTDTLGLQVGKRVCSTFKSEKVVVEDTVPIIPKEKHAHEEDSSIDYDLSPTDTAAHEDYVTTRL
For assay [6] the target is unchanged. Put plainly: blockers of DAMGO-evoked TRPC4 calcium flux – cell-based, second round, Fluo4, HEK293 TRPC4beta/mu-opioid, 1 µM, confirmation (AID 2637;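 active = calcium signal ratio cut to more than 3 SD under the fully stimulated control mean yet still positive, in both repeats and the primary screen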). The following applies: at 1 µM; active compounds read high.
For assay [7] the target is unchanged. The experiment in a line: potentiation of DAMGO-evoked TRPC4 calcium signal – cell-based, HEK293 TRPC4/mu-opioid, Fluo-4 calcium, EC20 DAMGO, dose response (AID 434941;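 active = earlier screen potentiator hit that boosts the TRPC4 ion channel at some dose, with a dose response; inactive = no potentiation, no dose response, or not a prior hit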;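 also: calcium entry triggered by an EC20 dose of DAMGO at the co-expressed mu-opioid receptor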).
For assay [8] the target is unchanged. The experiment in a line: block of DAMGO-driven TRPC4 calcium entry – cell-based, HEK293 TRPC4/mu-opioid, Fluo-4 calcium, dose response (AID 434942;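 active = primary screen inhibitor hit that blocks the TRPC4 channel at some tested dose, yielding a dose curve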).
Assay [9] deals with Short transient receptor potential channel 6 (Mus musculus) (UniProt Q61143). Put plainly: TRPC6 blockade by TRPC4 inhibitor hits – cell-based, HEK293, membrane potential dye, duplicate, selectivity assay for TRPC4 inhibitor project, confirmation (AID 434948;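 active = active in primary screen and both duplicates, each dropping signal beyond three positive-control SD with fluorescence still positive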). The following applies: HEK293 TRPC6, membrane potential dye fluorescence, at 10 µM, stimulated with maximal-effect acetylcholine; active compounds read high.
Chain of Short transient receptor potential channel 6 (Mus musculus) (Q61143 whole entry, looked up): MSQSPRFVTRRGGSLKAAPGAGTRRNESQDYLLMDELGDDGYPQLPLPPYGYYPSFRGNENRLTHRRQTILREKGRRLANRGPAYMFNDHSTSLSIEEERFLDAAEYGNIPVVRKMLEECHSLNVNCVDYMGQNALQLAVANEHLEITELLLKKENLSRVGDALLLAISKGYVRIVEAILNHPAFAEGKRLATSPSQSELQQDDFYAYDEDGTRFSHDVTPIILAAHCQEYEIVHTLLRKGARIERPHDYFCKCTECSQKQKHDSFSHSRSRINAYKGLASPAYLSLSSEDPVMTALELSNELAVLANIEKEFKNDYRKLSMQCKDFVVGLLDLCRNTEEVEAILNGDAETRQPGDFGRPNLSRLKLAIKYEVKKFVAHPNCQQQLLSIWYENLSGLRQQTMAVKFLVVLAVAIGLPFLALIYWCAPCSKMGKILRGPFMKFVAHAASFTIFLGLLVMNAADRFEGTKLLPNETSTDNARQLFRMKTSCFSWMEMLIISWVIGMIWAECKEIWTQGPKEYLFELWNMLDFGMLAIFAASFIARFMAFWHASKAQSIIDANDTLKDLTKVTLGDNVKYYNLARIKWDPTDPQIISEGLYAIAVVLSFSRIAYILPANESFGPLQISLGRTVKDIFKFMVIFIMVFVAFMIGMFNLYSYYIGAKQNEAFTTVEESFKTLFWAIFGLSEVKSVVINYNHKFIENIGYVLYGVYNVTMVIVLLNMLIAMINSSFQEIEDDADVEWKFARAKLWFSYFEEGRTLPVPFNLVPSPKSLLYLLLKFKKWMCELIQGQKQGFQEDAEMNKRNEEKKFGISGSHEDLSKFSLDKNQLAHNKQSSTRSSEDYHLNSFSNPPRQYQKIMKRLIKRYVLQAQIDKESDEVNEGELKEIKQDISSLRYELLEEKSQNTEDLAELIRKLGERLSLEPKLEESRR

The target is the same in assay [10]. Put plainly: TRPC6 opening by TRPC4 activator hits – cell-based, HEK293, membrane potential dye, duplicate, selectivity assay for TRPC4 activator project, confirmation (AID 434950;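 active = membrane potential signal rise above negative control mean plus 3 SD in both duplicates, also active in the earlier TRPC4 screen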;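 as to activation: 0% = buffer only wells and 100% = acetylcholine maximal-effect wells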). The following applies: HEK293 TRPC6, membrane potential fluorescence, at 10 µM; activation: active compounds read high; outcome: activation.
The target is the same in assay [11]. The experiment in a line: positive modulators of mouse TRPC6 channel – HEK293 cells, membrane potential dye, duplicate, selectivity assay for TRPC4 potentiator project, confirmation (AID 434952). The following applies: HEK293 TRPC6, membrane potential dye fluorescence, at 10 µM, maximal acetylcholine added after compound; active compounds read high.
Assay [12] has as its target Short transient receptor potential channel 4 (Mus musculus) (UniProt Q9QUQ5). Put plainly: calcium flux activators in TRPC4/5HT1a cells, counter-screen for TRPC4 activator project, cell-based, second counter screen, HEK293 TRPC4/5HT1a, Fluo-4 (AID 434977;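 active = calcium signal rise above buffer-control mean plus 5 SD in both duplicates, and also a hit in the primary screen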;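 as to activation: plate controls were assay buffer for no effect and maximal serotonin response for full effect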). The following applies: Fluo-4 calcium flux, at 10 µM; active compounds read high.
Assay [13] can be described thus: serotonin-gated TRPC4 signal block – cell-based, second counter screen, HEK293 TRPC4/5HT1a, Fluo-4, counter-screen for TRPC4 inhibitor project, confirmation (AID 434978;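 active = primary screen active whose calcium signal fell more than 3 SD beyond the full-serotonin control mean in both duplicate plates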;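 also: serotonin given first at submaximal then at maximal dose after compound preincubation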). The following applies: Fluo-4 calcium flux, at 10 µM, serotonin added to trigger calcium flux; active compounds read high. Background: Counterscreens check selectivity or assay interference.
For assay [14], the system named is TRPC4 (mouse), co-expressed with 5HT1a in HEK293. Put plainly: enhancement of serotonin-evoked TRPC4 response – cell-based, second counter screen, HEK293 TRPC4/5HT1a, Fluo-4, counter-screen for TRPC4 potentiator project, confirmation (AID 434979;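 active = signal rise over 3 SD above mean of control wells given weak agonist, in both repeats and first screen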). The following applies: Fluo-4 calcium flux, at 10 µM, serotonin added at its EC20 dose; active compounds read high.
The nature of assay [15]: nonspecific calcium rise without TRPC4 – cell-based, HEK293 mu-opioid receptor line, counter-screen for TRPC4 activator project, confirmation (AID 449723;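 active = hit in primary screen, with calcium signal over 5 SD above buffer well mean in both duplicates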;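 also: counter screen cells carry the mu-opioid receptor alone and lack TRPC4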). The following applies: HEK293 mu-opioid cells, Fluo-4 calcium fluorescence, at 10 µM; active compounds read high.
The nature of assay [16]: nonspecific potentiation of DAMGO calcium response – cell-based, HEK293 mu-opioid receptor line, counter-screen for TRPC4 allosteric potentiator project, confirmation (AID 449724;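 active = calcium signal rise more than 3 SD above the low-dose agonist control mean, in both duplicate plates and the primary screen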;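 also: HEK293 cells carrying mu-opioid receptor only with no TRPC4 channel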). The following applies: HEK293 mu-opioid receptor cells, Fluo-4 calcium flux, at 10 µM, compound added before EC20 DAMGO stimulus; active compounds read high.

As to `NC(=O)C1CCCN(CC(O)COCc2ccc(Cl)cc2)C1` (stereo not given), the activation in [1] is 140% (active); in [2], 133% (active); in assay [10], 31.5% (active); in assay [12], 69.7% (active). The result in assay [3], in assay [4], in assay [5], in assay [6], in assay [7] and in [8] was inactive. Also, the result in [9], in assay [11], in assay [13], in assay [14], in assay [15] and in [16] was inactive.
Take `O=C(NCc1cccnc1)C1CCCN(Cc2cnn(-c3ccccc3)c2-n2cccc2)C1` (stereo not given): the results for the activation in [1], in assay [10] and in assay [12] were 83% (active), 46% (active) and 16.2% (active), respectively. Moreover, the outcome in assay [2], in [3], in assay [4], in assay [5], in assay [6] and in assay [7] was inactive. For the same compound, the result in assay [8], in assay [9], in assay [11], in assay [13], in assay [14] and in assay [15] was inactive. The outcome in assay [16] was inactive.
For the compound `COc1ccc(-c2cc(C#N)nc(N3CCNCC3)n2)cc1`, the activation in assay [1] was 176% (active). In addition, the outcome in assay [2], in [3], in [4], in [5], in assay [6] and in [7] was inactive. The result in [8], in [9], in assay [10], in assay [11], in assay [12] and in [13] was inactive. Moreover, the outcome in [14], in [15] and in assay [16] was inactive.
`COC(=O)c1ccccc1N=Nc1c(N)[nH][nH]c1=O`: the results for the activation in [1] and in assay [12] were 87% (active) and 51.2% (active), respectively. Further, the result in assay [2], in [5], in assay [6], in assay [7], in assay [8] and in assay [9] was inactive. For the same compound, the call in assay [10], in assay [11], in [13], in [15] and in assay [16] was inactive. For the same compound, the potentiation in assay [3] is 69% (active); in [4], 54% (active); in assay [14], 46.3% (active).
In the case of `CN(C)C(CNC(=O)/C=C/c1cccc(Cl)c1)c1ccccc1` (stereo not given), the values for the activation in assay [1], in assay [2] and in assay [10] were 148% (active), 83% (active) and 49% (active), respectively. For the same compound, the result in [3], in assay [4], in assay [5], in [6], in assay [7] and in assay [8] was inactive. The compound was called inactive in [9], in [11], in [12], in assay [13], in assay [14] and in [15]. The outcome in [16] was inactive.
On to `Cc1ccccc1C(=O)NNC(=S)NC(=O)c1ccccc1`, for which the activation was 215% (active) in assay [1], 43.5% (active) in assay [10], 121% (active) in assay [12] and 72.9% (active) in [15]. Moreover, the outcome in assay [2], in assay [3], in [4], in assay [5], in assay [6] and in assay [7] was inactive. Further, the outcome in [8], in assay [9], in assay [11], in assay [13], in [14] and in [16] was inactive.
`CN(C)C(CNC(=S)Nc1cccc(Cl)c1)c1ccccc1` (stereo not given): the activation in assay [1] is 255% (active); in [2] it was 127% (active). Moreover, the result in [3], in [4], in assay [5], in assay [6], in assay [7] and in [8] was inactive. For the same compound, the outcome in [9], in [10], in assay [11], in assay [12], in [13] and in [14] was inactive. Further, the outcome in assay [15] and in assay [16] was inactive.
`Cc1cc(NC(=O)c2cnn3cccnc23)nn1CC(=O)Nc1cccnc1`: the outcome in [1], in assay [2], in assay [5], in assay [6], in [7] and in assay [8] was inactive. Also, the outcome in assay [9], in assay [10], in [11], in assay [12], in assay [13] and in assay [15] was inactive. Also, the result in assay [16] was inactive. The potentiation was 22% (active) in assay [3], 109% (active) in [4] and 72.1% (active) in [14].
Regarding `COc1ccccc1C(=O)NNC(=S)NC(=O)c1cccs1`, the activation in [1] is 74% (active); in assay [12], 59.6% (active); in assay [15], 13.9% (active). For the same compound, the result in [2], in assay [3], in [4], in [5], in assay [6] and in assay [7] was inactive. Further, the outcome in assay [8], in assay [9], in assay [10], in [11], in assay [13] and in [14] was inactive. Besides, the outcome in [16] was inactive.
For `CN(C)C(CNC(=O)c1ccc2ccccc2n1)c1ccccc1` (stereo not given), the activation is 61% (active) in [1] and 54% (active) in assay [10]. In addition, the outcome in assay [2], in [3], in assay [4], in assay [5], in assay [6] and in [7] was inactive. The outcome in assay [8], in assay [9], in assay [11], in assay [12], in [13] and in assay [14] was inactive. Also, the result in [15] and in assay [16] was inactive.
For `Cc1ccc(C(=O)NC(=S)NNC(=O)c2ccccc2)cc1`, the outcome in [1], in assay [2], in [3], in assay [4], in assay [5] and in [6] was inactive. Also, the outcome in assay [7], in assay [8], in assay [9], in [11], in assay [13] and in assay [14] was inactive. The outcome in [16] was inactive. The activation in [10] is 31.5% (active); in [12] it was 72.6% (active); in assay [15] it was 12.1% (active).
Turning to `Cc1ccccc1N(CC(=O)N/N=C/c1ccc(F)cc1)C(=O)c1ccccc1`, the outcome in [1], in assay [2], in [3], in assay [4], in assay [5] and in [6] was inactive. Further, the result in assay [7], in assay [8], in assay [9], in assay [10], in [11] and in assay [12] was inactive. Further, the outcome in assay [13], in [14], in assay [15] and in assay [16] was inactive.
Regarding `Cc1ccc(C)c(OCCCCCn2ccnc2)c1`, the activation in assay [1] was 174% (active); in assay [10], 49% (active); in assay [12] it was 25.7% (active). The result in [2], in assay [3], in assay [4], in [5], in [6] and in [7] was inactive. For the same compound, the outcome in assay [8], in [9], in assay [11], in assay [13], in assay [14] and in assay [15] was inactive. Further, the result in assay [16] was inactive.
Take `COc1cc(/C=C/C(=O)c2ccc3c(c2)OCO3)cc(Cl)c1O`: the activation in assay [1] was 113% (active); in [10], 427% (active); in assay [12], 69.2% (active); in assay [15] it was 122% (active). In addition, the result in [2], in [3], in assay [4], in assay [5], in assay [6] and in assay [7] was inactive. The result in assay [8], in assay [9], in assay [11], in assay [13], in assay [14] and in [16] was inactive.
For `Cc1ccc(C(=O)NNC(=S)NC(=O)c2ccc(Cl)cc2)cc1`, the result in assay [1], in [2], in [3], in assay [4], in assay [5] and in [6] was inactive. The result in [7], in assay [8], in assay [9], in [11], in assay [13] and in assay [14] was inactive. Further, the outcome in [15] and in [16] was inactive. The figures for the activation in assay [10] and in [12] were 29.5% (active) and 77.8% (active), respectively.
